Source: PubChem BioAssay (NCI)
About 79,000 compounds went through this panel and 15% of them were active in at least one assay; those are over-represented in the sample as a whole. Values without a mark were called inactive. The source made the active and inactive calls. Cut-off read from the data, not from the text of the source: active = growth inhibition above about 70%; inactive = the rest.

How the values were obtained:
[1] = NCI Yeast Anticancer Drug Screen. Data for the rad50 strain (AID 155);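 note: 0% = growth of vehicle-only cultures of the same strain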; conditions: S. cerevisiae rad50 strain growth inhibition, active compounds read high
Procedure, shortened: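 Genetically altered yeast (DNA repair pathway); compound treatment; growth inhibition vs vehicle ctrl.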

[2] = NCI Yeast Anticancer Drug Screen. Data for the mec2-1 strain (AID 157); conditions: S. cerevisiae mec2-1 strain, active compounds read high
Procedure, shortened: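 mec2-1 yeast strain, carrying an alteration in DNA damage repair or cell cycle control, was exposed to compounds; growth inhibition was measured relative to vehicle-treated controls.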

[3] = NCI Yeast Anticancer Drug Screen. Data for the sgs1 mgt1 strain (AID 161);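 note: 0% = growth of cultures given vehicle only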; conditions: S. cerevisiae sgs1 mgt1 strain, active compounds read high
Procedure, shortened: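 Yeast cells carrying a defined DNA-repair defect were exposed to test compounds. Growth inhibition was measured relative to vehicle-treated controls.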

[4] = NCI Yeast Anticancer Drug Screen. Data for the cln2 rad14 strain (AID 165);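 note: 0% = growth equal to vehicle treated cultures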; conditions: S. cerevisiae cln2 rad14 strain, active compounds read high
Procedure, shortened: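 Yeast carrying cln2 and rad14 alterations (cell cycle control and DNA damage repair) were exposed to compounds. Growth inhibition was measured against vehicle-treated controls.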

[5] = NCI Yeast Anticancer Drug Screen. Data for the bub3 strain (AID 167); conditions: S. cerevisiae bub3 mutant strain, active compounds read high
Procedure, shortened: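 Yeast carrying a defined mutation is treated with each compound, and growth is compared with that of vehicle-exposed cells to give inhibition.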

[6] = NCI Yeast Anticancer Drug Screen. Data for the mlh1 rad18 strain (AID 175); conditions: S. cerevisiae mlh1 rad18 strain growth inhibition, active compounds read high
Procedure, shortened: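 Growth inhibition of the yeast strain was measured after compound exposure and expressed relative to vehicle-treated controls. The strain carries defined defects in DNA damage repair.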

[7] = at 5.0 µM (retest, dose inferred, filed as 0.5)
[8] = at 50.0 µM (retest, dose inferred, filed as 5.0)

| SMILES | growth inhibition [1, 7] | growth inhibition [1, 8] | growth inhibition ([1]; at 50.0 µM) | growth inhibition [2, 7] | growth inhibition [2, 8] | growth inhibition ([2]; at 50.0 µM) | growth inhibition [3, 7] | growth inhibition [3, 8] | growth inhibition ([3]; at 50.0 µM) | growth inhibition [4, 7] | growth inhibition [4, 8] | growth inhibition ([4]; at 50.0 µM) | growth inhibition [5, 7] | growth inhibition [5, 8] | growth inhibition ([5]; at 50.0 µM) | growth inhibition [6, 7] | growth inhibition [6, 8] | growth inhibition ([6]; at 50.0 µM) |
| --- | --- | --- | --- | --- | --- | --- | --- | --- | --- | --- | --- | --- | --- | --- | --- | --- | --- | --- |
| Cc1cccc(CC(C)(C)C)c1NC(=O)C(=O)C(C(=O)c1ccc2ccccc2c1)C1OC(=O)c2ccccc21 (stereo not given) | 6% | 78% (active) | 52.8% | -1% | 92% (active) | 23.6% | 9% | 92% (active) | 36.3% | -1% | 76% (active) | 12.8% | 2% | 93% (active) | 52.1% | -1% | 86% (active) | 68.2% |
| CC(C)=CCc1ccc(O)cc1 | -24% | 97% (active) | -3.15% | 5% | 98% (active) | 25.1% | -13% | 98% (active) | -24.1% | 5% | 96% (active) | 34.8% | -10% | 99% (active) | 53.9% | 1% | 97% (active) | 1.75% |
| O=[N+]([O-])c1ccc2nc(-c3ccccn3)[nH]c2c1 | -2% | 27% | 86.3% (active) | 1% | 5% | 87% (active) | -13% | 17% | 73.6% (active) | -12% | -3% | 77.3% (active) | -25% | 16% | 88.6% (active) | -38% | 42% | 88.5% (active) |
| Cn1c2nc(-[n+]3ccccc3)nc-2c([O-])n(C)c1=O | 1% | 3% | -15.8% | 3% | 7% | -2.25% | -1% | 39% | 2.1% | -2% | 7% | 70% (active) | -1% | 0% | -6.95% | -1% | 8% | -8.75% |
| COc1ccc2c(c1)CC[C@@H]1C2CC[C@]2(C)OC(=O)CCC12 (stereo not given in full) | -23% | 98% (active) | 73.1% (active) | -5% | 89% (active) | 66.8% | -15% | 93% (active) | 77.1% (active) | -4% | 92% (active) | 67.3% | -31% | 97% (active) | 72.7% (active) | 12% | 97% (active) | 71.7% (active) |
| CC(CC=NCCN=CCC(C)CC(C)(C)C)CC(C)(C)C (stereo not given) | 16% | -2% | 97.9% (active) | -3% | 3% | 68.3% | 5% | 45% | 91.3% (active) | 0% | 10% | 30.1% | -6% | 3% | 96.3% (active) | 1% | 20% | 98.4% (active) |
| CCOC(=O)Nc1cc2c(c(N)n1)N=C(c1ccccc1)CN2 | 6% | 34% | 36.3% | -25% | 35% | -3.7% | -13% | 89% (active) | 37.2% | 11% | 33% | 17.9% | 22% | 80% (active) | 47.1% | 10% | 52% | 18.1% |
| CC1(C)CCC2(C(=O)O)CCC3(C)C(=CCC4C5(C)CC(O)C(O)C(C)(C(=O)O)C5CCC43C)C2C1 (stereo not given) | 99% (active) | 99% (active) | 91.9% (active) | 99% (active) | 99% (active) | 94.6% (active) | 99% (active) | 99% (active) | 93.2% (active) | 99% (active) | 99% (active) | 92.5% (active) | 99% (active) | 99% (active) | 92.4% (active) | 99% (active) | 99% (active) | 91.9% (active) |
| CCC1C(c2cccc(OC)c2O)c2cc3c(cc2OC1N1CCCC1)OCO3 (stereo not given) | 21% | 43% | -66.2% | 22% | 19% | -19.7% | 26% | 25% | -52.7% | 31% | 45% | -28.6% | 17% | 26% | -5.3% | 22% | 63% | -29.7% |
| Nc1cc(Br)c2cccnc2c1O | 81% (active) | 98% (active) | 97.2% (active) | 44% | 98% (active) | 94.7% (active) | 67% | 98% (active) | 98% (active) | 28% | 98% (active) | 94.2% (active) | 35% | 98% (active) | 93.7% (active) | 86% (active) | 98% (active) | 95.7% (active) |
